This passage reports Potency results from PubChem BioAssay AID504806 (National Center for Advancing Translational Sciences (NCATS), 2011).

SMILES strings stand for the structures. Activity calls are given as the source filed them. Calls come from the whole dose curve; as a rule, active = well fitted activation curve with a large enough effect; inactive = flat fitted curve, though single readings scatter.

A short description of the experiment: Followup screen of LOPAC molecules that induce DNA re-replication in SW480 adenocarcinoma cells. To be noted: Hoechst nuclear DNA content imaging, 48 h; series mostly up to 46.1 µM. From the text: NIH Molecular Libraries Probe Production Network [MLPCN] NIH Chemical Genomics Center [NCGC] MLPCN Grant: Fast Track K99 CA136555 Assay Provider: Melvin DePamphilis, NICHD, NIH Assay Overview Eukaryotic cells normally restrict genome duplication to once per cell division. When this process is aberrant, DNA re-replication occurs when cells reinitiate DNA replication before the first round of replication is complete. DNA re-replication induces the DNA damage response, arrests cell proliferation, and triggers apoptosis. The cell cycle components cyclin A, Cdt-1, Cdc6 and geminin are critical regulators of this process and their misregulation results in DNA re-replication in normal and cancer cells. To identify compounds that induce re-replication in normal cells, an image-based assay was used to measure DNA content of nuclei, as detected by the fluorescent DNA binding dye, Hoechst. Cell nuclei were imaged by a fluorescence scanning plate imager and compounds that induce DNA re-replication were identified by the increase of nuclei with elevated fluorescence intensity.
Assay Protocol Summary For screening, 250 cells in 5 uL/well were dispensed into black clear 1536-well plates (Aurora) using a solenoid-based dispenser. Following transfer of 23 nL compound or DMSO vehicle by a pin tool, the plates were incubated 48 hr at 37 C and 5% CO2. After addition of 1 uL/well Hoescht stain, the plates were incubated 40 min at 37 C, 5% CO2 and total intensity of fluorescent objects (nuclei) were enumerated by an Acumen Explorer Ex3 (TTP LabTech) fluorescence scanning plate imager (405 nm excitation, 500-530 nm emission). Keywords: NIH Roadmap, MLPCN, MLI, MLSMR, qHTS, NCGC, DNA replication, cancer
With `COc1cc([C@@H]2c3cc4c(cc3[C@H](O)[C@@H]3COC(=O)[C@H]23)OCO4)cc(OC)c1OC`, the Potency was 0.0239 µM (active).

Take `NCC#Cc1ccccc1`: the Potency is 7.55 µM (active).

In the case of `CC(C)NP(=O)(NC(C)C)OP(=O)(NC(C)C)NC(C)C`, the Potency entry was “inactive”.
